Only some compounds are listed: those with a hit (about 11% of all), similar ones and a draw of the others.
USP17 block = human USP17-like deubiquitinase inhibition | 47,000 tested, 6.5% active | purified USP17, Ub-rhodamine cleavage fluorescence, 3 h | A8MUK1 | inhibition, % at 50 µM
USP28 inh = inhibitors of human USP28 deubiquitinase; AID 1645857; purified USP28, Ub-rhodamine cleavage fluorescence, 30 min; 47,000 tested, 3% active; inhibition, % at 25 µM; Q96RU2
USP30 block = inhibitors of human USP30 deubiquitinase; Q70CQ3; purified USP30, Ub-rhodamine cleavage fluorescence; inhibition, % at 25 µM; 47,000 tested, 5.3% active
Target sequence (Q70CQ3 whole entry, looked up): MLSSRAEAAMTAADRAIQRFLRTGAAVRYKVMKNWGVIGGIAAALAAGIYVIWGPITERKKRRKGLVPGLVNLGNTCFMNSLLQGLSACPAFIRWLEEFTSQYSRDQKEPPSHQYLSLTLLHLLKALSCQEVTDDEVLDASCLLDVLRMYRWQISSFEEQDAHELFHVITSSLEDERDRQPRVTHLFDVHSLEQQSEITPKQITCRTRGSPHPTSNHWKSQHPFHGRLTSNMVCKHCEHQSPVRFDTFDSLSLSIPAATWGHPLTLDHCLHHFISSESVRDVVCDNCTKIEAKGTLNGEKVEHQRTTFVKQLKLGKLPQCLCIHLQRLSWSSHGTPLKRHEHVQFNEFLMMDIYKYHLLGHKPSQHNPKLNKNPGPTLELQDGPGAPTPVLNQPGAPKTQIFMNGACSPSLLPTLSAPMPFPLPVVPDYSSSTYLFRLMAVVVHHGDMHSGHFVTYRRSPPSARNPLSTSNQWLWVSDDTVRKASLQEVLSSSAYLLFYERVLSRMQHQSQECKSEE
Active calls of the source: *; i = inactive; x = no result given. Rule as the data show it: active = inhibition above about 30%; inactive = the rest.

SMILES | USP17 block | USP28 inh | USP30 block
CCn1c(SCC(=O)c2c(C)[nH]c3ccccc23)nnc1-c1ccc2c(c1)OCCO2 | 67* | 41* | 53*
c1cc(N2CCCCCC2)ncc1-c1noc(CN2CCSCC2)n1 | 12 | 6 | -3
O=C1N[C@H]2OCCC[C@H]2[C@H](c2ccc(CNC(=O)c3n[nH]c4c3CCC4)cc2)N1 | 0 | -4 | -11
CCN(CC(=O)Nc1cccc(S(N)(=O)=O)c1)CC(=O)Nc1ccccc1C(F)(F)F | -6 | -2 | -1
O=C(Nc1ccccc1F)NC1CCN(c2ccc(F)cc2)C1=O (stereo not drawn) | 51* | 26 | 80*
O=C(Cn1ccc2ccn(Cc3ccccc3)c2c1=O)NC1CCCC1 | 39* | 27 | 0
COc1ccc(-c2ocnc2C(=O)Nc2ccc(C)c(F)c2)cc1OC | 10 | 5 | 23
N#Cc1nc(Cc2ccccc2)oc1N1CCN(c2ccccc2)CC1 | 0 | 0 | -1
CSc1ccccc1C(=O)Nc1ccc(S(=O)(=O)N2CCCC2)cc1 | -4 | 0 | 9
CCn1c(CNc2ccc(Cl)cc2)nnc1SCC(=O)Nc1ccccc1 | 0 | 64* | 9
CC(C)N1CCN(c2ccc3ccc(C(=O)N4CCC(N(C)C)CC4)cn23)CC1 | -73 | -52 | -198
Cn1c(=O)c2c(ncn2CCOc2ccc(Br)cc2)n(C)c1=O | 13 | 16 | 22
Clc1ccccc1Cn1ncc2c(NCc3cccnc3)ncnc21 | 0 | 10 | -6
O=C(Nc1ccccc1Cl)c1nn(C2CCS(=O)(=O)C2)c2c1CCCC2 (stereo not drawn) | 5 | 0 | 0
CC(=O)N1CCN(Cc2nc(-c3ccc(N4CCCCC4)nc3)no2)CC1 | -3 | -7 | -9
O=C(CSc1nnc(N2CCOCC2)c2ccccc12)Nc1ccccc1F | -20 | -12 | -2
O=C(Cn1c([C@@H]2CCCO2)cc2cccnc21)NCCOc1ccccc1 | 1 | 7 | 5
COc1ccc2[nH]cc(CCNC(=O)Cc3csc(-c4ccccc4)n3)c2c1 | -6 | -1 | -11
Cc1nn(-c2ccccc2)c2c1C(c1ccco1)c1c(ncn3nc(CO/N=C/c4ccccc4)nc13)O2 (stereo not drawn) | 1 | 5 | 14
CN(C)c1cc(-n2cnc(C(=O)NCc3ccc(Cl)cc3)c2)ncn1 | 13 | 9 | 21
CS(=O)(=O)N1CC(C(=O)N2CCN(c3ccccc3)CC2)C2(CCCCC2)C1 (stereo not drawn) | -15 | -13 | -27
CC(C)N(Cc1cc(=O)[nH]c2ccccc12)C(=O)c1ccc(C(C)(C)C)cc1 | 6 | 34* | 16
CCC(C)C1OC(=O)C(CCC(=O)O)N(C)C(=O)C(C(C)C)NC(=O)C2CCCCN2C(=O)[C@H]([C@H](C)CC)NC(=O)C(CCC(=O)O)N(C)C(=O)C(C(C)C)N(C)C(=O)CNC(=O)C2CCCN2C(=O)C(Cc2ccccc2)NC1=O (stereo partly drawn) | -1 | -14 | -14
O=C(O)C1CCCCN1Cc1cnc2ccccn12 (stereo not drawn) | 5 | 9 | 14
CC(C)=CCC[C@](C)(O)[C@H]1CC[C@]2(C)[C@@H]1CC[C@@H]1[C@@]3(C)CC[C@H](O)C(C)(C)[C@@H]3CC[C@]12C | 22 | 3 | 5
SMILES | USP17 block | USP28 inh | USP30 block
COc1ccc2c(c1)CCc1c-2n[nH]c1-c1nc(-c2ccccn2)no1 | 33* | -28 | -58
O=C(CCCCCn1c(=O)c2sccc2n(CC(=O)c2ccc(Cl)c(Cl)c2)c1=O)NCc1ccc2c(c1)OCO2 | 20 | 3 | 6
CC(C)Cn1cc(C(=O)N2CCCC2)c2ccccc2c1=O | 2 | 3 | 5
COc1ccc(Nc2nc(C(=O)NCc3ccccc3)cc3occc23)cc1 | 57* | 24 | -12
COc1cc(/C=C2\N=C(c3ccccc3)N(CC(C)=O)C2=O)cc(OC)c1OC | -22 | -12 | i
COc1cccc(CNC(=O)C2=Cc3cccc(OC)c3OC2)c1 | -103 | 60* | 0
N#Cc1ccc(C(=O)Nc2ccc3c(N4CCCC4)ncnc3c2)cc1 | 31* | -2 | -12
O=C1CC(C(=O)Nc2ccc(F)cc2)n2nc(SCc3ccccc3)nc2N1 (stereo not drawn) | 2 | 28 | 58*
CC(C)=CCC/C(C)=C/CC/C(C)=C/COc1c(O)cc(C=O)c(C=O)c1O | 81* | 81* | 44*
O=C(COC(=O)C1(c2cccc(F)c2)CCCC1)c1ccc2c(c1)OCCO2 | -2 | 4 | -3
CC(C)c1ccc(NC(=O)C2C3C=CC4(O3)C2C(=O)N(CCCN2CCC(Cc3ccccc3)CC2)C4C(=O)NC2CCCCC2)cc1 (stereo not drawn) | 0 | 18 | 36*
CC1CCN(S(=O)(=O)c2nn(C)cc2C(=O)Nc2ccccc2)CC1 | 4 | x | x
CC(=O)N1c2ccc(S(=O)(=O)N3CCC(C)CC3)cc2CC1C (stereo not drawn) | 0 | 6 | 4
Nc1c(-c2nc(-c3ccccc3Cl)no2)nnn1-c1ccc(Cl)cc1 | 43* | 20 | 40*
CCN1CCN(CC(O)COCCOc2ccccc2C(C)C)CC1 (stereo not drawn) | -12 | -8 | 4
O=C1CC(C(=O)Nc2ccccc2)N=C(N2CCN(c3ccccc3F)CC2)N1 (stereo not drawn) | 2 | 18 | 33*
CCC(=O)N1CC[C@@H]2Oc3ccccc3S(=O)(=O)N(C)[C@H]2CC1 | 1 | -9 | 7
Cc1cc(-c2cnc(NCc3cccc(F)c3)nc2-c2ccco2)on1 | 41* | 26 | 9
CS(=O)(=O)N1CCCc2cc(C(=O)Nc3ccc(Oc4ccccc4)cc3)ccc21 | -14 | 54* | -18
c1cncc(CN2CCC[C@H]2c2nc(-c3ccc(-n4ccnc4)nc3)no2)c1 | 41* | 0 | 1
O=C(c1ccc2n[nH]nc2c1)N1CCCC(O)(CN2CCC(F)(F)CC2)CC1 (stereo not drawn) | -1 | -2 | 6
O=C(CN1CCOCC1)N1CCOCC(Cc2ccc3[nH]ncc3c2)C1 (stereo not drawn) | -2 | -3 | 0
Cc1c(C(=O)O)oc2c1/C(=N\O)CCC2 | -14 | -3 | -3
COc1ccccc1CNC(=O)c1ccc(CSc2nc3ccncc3n2Cc2ccccc2)cc1 | 40* | 31* | 56*
O=C(O)c1ccc(C2Cc3c([nH]c(=O)[nH]c3=O)O2)cc1 (stereo not drawn) | 24 | 78* | 75*
SMILES | USP17 block | USP28 inh | USP30 block
CCc1nc(SCCO)c2oc3ccccc3c2n1 | -4 | -4 | -13
COc1ccccc1-c1nc(-c2cn(-c3ccc(F)cc3)nn2)no1 | 31* | 13 | 41*
O=c1c2sccc2n2c(=O)[nH]nc2n1Cc1ccccc1 | 6 | 24 | 24
CNc1cc(C)nc(C2CN(C(=O)c3ccn[nH]3)CCO2)c1 (stereo not drawn) | -1 | -6 | -6
Cc1cc(C)cc(-n2c(C)cc(C(=O)C(=O)NCc3ccccc3)c2C)c1 | -7 | 5 | -2
O=C(C1CCC1)N1CC[C@H]2Nc3ccc(F)cc3[C@@H]2C1 | -37 | -14 | -22
Cc1ccc(S(=O)(=O)c2nnn3c2nc(Nc2cccc(C)c2C)c2ccccc23)cc1 | 22 | 4 | 30
COc1ccc(N2CCN(C(=O)CCC(=O)N3CCCn4nc(C)cc43)CC2)cc1 | 3 | -1 | 8
O=c1c2cnc(N3CCCC3)nc2ccn1-c1ccc(F)cc1 | 20 | 7 | 28
O=C(NCCCN1CCOCC1)c1cc2ccccn2n1 | -11 | -12 | -16
